Laboratory results from ChEMBL document CHEMBL1961873, “Compounds: GSK PKIS; Assays: Nanosyn kinase panel” (2012).

What was measured:
[1] = biological target: Fibroblast growth factor receptor 4 (Homo sapiens) (UniProt P22455); conditions: at 1 µM;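 further: reported figure is the averaged percent inhibition of FGFR4, from the GSK PKIS kinase screening panel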
[2] = biological target: Tyrosine-protein kinase Fgr (Homo sapiens) (UniProt P09769); conditions: at 0.1 µM
[3] = biological target: Tyrosine-protein kinase Fgr (Homo sapiens) (UniProt P09769); conditions: at 1 µM
[4] = biological target: Vascular endothelial growth factor receptor 1 (Homo sapiens) (UniProt P17948); conditions: at 0.1 µM
[5] = biological target: Vascular endothelial growth factor receptor 1 (Homo sapiens) (UniProt P17948); conditions: at 1 µM
[6] = biological target: Receptor-type tyrosine-protein kinase FLT3 (Homo sapiens) (UniProt P36888); conditions: at 0.1 µM
[7] = biological target: Receptor-type tyrosine-protein kinase FLT3 (Homo sapiens) (UniProt P36888); conditions: at 1 µM
[8] = test system: T1, Receptor-type tyrosine-protein kinase FLT3 (Homo sapiens), P36888 [D835Y]; conditions: at 0.1 µM
T1 sequence (whole entry): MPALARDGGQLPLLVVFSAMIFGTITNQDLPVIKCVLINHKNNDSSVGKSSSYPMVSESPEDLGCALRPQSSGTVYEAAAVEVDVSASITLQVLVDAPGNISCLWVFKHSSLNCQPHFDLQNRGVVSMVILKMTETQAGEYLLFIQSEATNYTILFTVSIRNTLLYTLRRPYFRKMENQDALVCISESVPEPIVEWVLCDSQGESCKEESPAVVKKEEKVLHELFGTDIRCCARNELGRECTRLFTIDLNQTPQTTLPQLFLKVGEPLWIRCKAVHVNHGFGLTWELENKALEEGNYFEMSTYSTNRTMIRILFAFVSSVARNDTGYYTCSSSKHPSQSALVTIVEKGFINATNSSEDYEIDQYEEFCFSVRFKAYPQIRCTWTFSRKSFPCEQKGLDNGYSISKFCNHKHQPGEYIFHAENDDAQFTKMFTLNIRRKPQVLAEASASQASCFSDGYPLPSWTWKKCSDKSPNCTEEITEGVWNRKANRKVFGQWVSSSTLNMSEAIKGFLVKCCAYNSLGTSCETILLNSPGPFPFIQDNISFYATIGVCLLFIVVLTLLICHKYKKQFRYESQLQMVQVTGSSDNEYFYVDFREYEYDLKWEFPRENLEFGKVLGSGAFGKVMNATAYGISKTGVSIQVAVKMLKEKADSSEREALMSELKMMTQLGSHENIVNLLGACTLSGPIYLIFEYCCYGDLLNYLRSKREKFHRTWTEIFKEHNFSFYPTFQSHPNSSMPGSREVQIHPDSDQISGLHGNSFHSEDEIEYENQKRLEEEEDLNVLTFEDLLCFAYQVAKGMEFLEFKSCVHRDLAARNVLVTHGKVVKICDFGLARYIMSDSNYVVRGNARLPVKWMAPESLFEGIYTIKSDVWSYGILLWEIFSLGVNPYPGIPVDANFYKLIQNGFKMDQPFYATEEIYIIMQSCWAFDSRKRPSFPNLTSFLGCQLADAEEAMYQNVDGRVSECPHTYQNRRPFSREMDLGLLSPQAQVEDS

[9] = biological target: Non-receptor tyrosine-protein kinase TYK2 (Homo sapiens) (UniProt P29597); conditions: at 1 µM;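 further: values are mean percent inhibition of TYK2 kinase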
[10] = biological target: T2, Tyrosine-protein kinase receptor TYRO3 (Homo sapiens) (UniProt Q06418); conditions: at 0.1 µM
T2 sequence (whole entry): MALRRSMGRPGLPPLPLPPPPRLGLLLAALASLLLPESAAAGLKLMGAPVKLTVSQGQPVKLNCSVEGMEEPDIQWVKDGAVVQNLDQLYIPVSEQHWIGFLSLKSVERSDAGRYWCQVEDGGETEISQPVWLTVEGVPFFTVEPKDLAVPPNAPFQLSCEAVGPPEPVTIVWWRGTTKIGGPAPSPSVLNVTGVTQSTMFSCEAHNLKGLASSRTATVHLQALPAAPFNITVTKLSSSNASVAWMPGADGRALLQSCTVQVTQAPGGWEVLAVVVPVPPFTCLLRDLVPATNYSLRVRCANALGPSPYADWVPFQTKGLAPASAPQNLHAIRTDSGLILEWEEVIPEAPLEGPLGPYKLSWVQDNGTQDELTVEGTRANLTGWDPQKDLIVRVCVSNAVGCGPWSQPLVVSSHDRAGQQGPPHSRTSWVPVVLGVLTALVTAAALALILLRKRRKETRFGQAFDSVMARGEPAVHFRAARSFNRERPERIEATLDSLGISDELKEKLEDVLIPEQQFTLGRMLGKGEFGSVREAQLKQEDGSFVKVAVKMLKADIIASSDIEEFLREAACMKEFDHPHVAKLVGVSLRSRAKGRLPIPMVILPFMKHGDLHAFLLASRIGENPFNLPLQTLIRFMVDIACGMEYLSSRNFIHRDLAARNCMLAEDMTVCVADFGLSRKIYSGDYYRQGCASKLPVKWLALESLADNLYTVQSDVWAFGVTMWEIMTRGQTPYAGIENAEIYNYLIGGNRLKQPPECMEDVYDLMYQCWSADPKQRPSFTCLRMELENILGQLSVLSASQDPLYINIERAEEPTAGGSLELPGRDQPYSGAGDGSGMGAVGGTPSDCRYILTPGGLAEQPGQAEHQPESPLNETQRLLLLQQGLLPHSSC

[11] = biological target: T2, Tyrosine-protein kinase receptor TYRO3 (Homo sapiens); conditions: at 1 µM
[12] = biological target: Tyrosine-protein kinase Yes (Homo sapiens) (UniProt P07947); conditions: at 0.1 µM
[13] = biological target: Tyrosine-protein kinase Yes (Homo sapiens) (UniProt P07947); conditions: at 1 µM
[14] = biological target: T3, Tyrosine-protein kinase ZAP-70 (Homo sapiens) (UniProt P43403); conditions: at 0.1 µM
T3 sequence (whole entry): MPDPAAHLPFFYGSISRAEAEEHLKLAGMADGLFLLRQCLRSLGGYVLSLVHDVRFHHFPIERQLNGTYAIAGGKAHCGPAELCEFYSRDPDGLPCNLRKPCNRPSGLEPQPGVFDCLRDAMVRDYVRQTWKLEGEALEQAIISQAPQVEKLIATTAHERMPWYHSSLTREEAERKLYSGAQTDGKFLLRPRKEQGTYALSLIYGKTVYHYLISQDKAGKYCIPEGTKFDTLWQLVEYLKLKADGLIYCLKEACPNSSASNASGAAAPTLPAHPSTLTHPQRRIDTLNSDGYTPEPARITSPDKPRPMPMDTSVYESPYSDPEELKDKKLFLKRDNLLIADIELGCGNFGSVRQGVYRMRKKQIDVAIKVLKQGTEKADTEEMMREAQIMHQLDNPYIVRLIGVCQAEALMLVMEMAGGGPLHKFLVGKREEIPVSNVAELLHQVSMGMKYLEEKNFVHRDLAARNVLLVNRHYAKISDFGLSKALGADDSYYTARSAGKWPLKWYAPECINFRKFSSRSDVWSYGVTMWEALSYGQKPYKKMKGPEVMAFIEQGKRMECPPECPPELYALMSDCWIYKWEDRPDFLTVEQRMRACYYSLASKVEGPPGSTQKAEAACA

[15] = biological target: T3, Tyrosine-protein kinase ZAP-70 (Homo sapiens); conditions: at 1 µM
[16] = biological target: Serine/threonine-protein kinase B-raf (Homo sapiens) (UniProt P15056); conditions: at 0.1 µM
[17] = biological target: Serine/threonine-protein kinase B-raf (Homo sapiens) (UniProt P15056); conditions: at 1 µM
[18] = test system: Serine/threonine-protein kinase B-raf (Homo sapiens), P15056 [V600E]; conditions: at 0.1 µM
[19] = test system: Serine/threonine-protein kinase B-raf (Homo sapiens), P15056 [V600E]; conditions: at 1 µM
[20] = biological target: RAF proto-oncogene serine/threonine-protein kinase (Homo sapiens) (UniProt P04049); conditions: at 0.1 µM;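 further: values are mean CRAF kinase inhibition from profiling of the GSK Published Kinase Inhibitor Set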
RAF proto-oncogene serine/threonine-protein kinase (Homo sapiens), sequence (P04049 whole entry): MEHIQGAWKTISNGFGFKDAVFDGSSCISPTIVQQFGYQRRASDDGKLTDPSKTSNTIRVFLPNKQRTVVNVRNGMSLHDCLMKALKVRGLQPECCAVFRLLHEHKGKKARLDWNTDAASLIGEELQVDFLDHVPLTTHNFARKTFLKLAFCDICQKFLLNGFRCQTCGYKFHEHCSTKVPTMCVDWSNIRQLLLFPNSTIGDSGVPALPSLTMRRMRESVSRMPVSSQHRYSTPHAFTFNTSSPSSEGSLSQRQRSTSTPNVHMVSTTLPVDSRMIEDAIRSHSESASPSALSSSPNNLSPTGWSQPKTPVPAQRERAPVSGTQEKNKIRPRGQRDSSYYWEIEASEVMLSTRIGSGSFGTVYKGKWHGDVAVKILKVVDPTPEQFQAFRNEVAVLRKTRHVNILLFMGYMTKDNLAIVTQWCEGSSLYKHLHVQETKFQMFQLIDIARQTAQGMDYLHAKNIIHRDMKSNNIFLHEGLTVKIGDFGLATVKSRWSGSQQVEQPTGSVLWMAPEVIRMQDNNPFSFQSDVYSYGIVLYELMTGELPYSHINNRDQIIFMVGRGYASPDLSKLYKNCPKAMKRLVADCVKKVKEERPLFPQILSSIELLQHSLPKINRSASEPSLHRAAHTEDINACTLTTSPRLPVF

Serine/threonine-protein kinase B-raf (Homo sapiens), sequence (P15056 whole entry): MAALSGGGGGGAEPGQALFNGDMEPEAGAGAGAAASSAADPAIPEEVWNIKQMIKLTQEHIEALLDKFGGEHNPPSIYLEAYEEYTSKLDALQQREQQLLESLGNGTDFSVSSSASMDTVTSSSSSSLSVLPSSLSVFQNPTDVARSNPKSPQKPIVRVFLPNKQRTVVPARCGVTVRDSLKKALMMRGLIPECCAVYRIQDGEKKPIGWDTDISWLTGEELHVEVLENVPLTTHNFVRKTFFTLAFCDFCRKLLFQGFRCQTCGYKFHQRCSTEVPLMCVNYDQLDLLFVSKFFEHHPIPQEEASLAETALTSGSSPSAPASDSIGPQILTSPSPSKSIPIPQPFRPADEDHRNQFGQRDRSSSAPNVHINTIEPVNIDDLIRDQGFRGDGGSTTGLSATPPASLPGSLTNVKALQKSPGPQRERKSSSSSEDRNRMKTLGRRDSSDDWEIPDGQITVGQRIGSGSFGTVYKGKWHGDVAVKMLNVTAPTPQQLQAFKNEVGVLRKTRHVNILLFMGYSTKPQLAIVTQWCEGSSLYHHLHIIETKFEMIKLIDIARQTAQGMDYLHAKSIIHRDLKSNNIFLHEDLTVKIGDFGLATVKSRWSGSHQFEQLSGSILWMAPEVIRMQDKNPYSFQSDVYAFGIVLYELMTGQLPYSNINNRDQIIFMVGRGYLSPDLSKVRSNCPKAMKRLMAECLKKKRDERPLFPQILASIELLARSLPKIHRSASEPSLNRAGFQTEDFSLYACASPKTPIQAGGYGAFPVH
Tyrosine-protein kinase Yes (Homo sapiens), sequence (P07947 2-543 limits assumed): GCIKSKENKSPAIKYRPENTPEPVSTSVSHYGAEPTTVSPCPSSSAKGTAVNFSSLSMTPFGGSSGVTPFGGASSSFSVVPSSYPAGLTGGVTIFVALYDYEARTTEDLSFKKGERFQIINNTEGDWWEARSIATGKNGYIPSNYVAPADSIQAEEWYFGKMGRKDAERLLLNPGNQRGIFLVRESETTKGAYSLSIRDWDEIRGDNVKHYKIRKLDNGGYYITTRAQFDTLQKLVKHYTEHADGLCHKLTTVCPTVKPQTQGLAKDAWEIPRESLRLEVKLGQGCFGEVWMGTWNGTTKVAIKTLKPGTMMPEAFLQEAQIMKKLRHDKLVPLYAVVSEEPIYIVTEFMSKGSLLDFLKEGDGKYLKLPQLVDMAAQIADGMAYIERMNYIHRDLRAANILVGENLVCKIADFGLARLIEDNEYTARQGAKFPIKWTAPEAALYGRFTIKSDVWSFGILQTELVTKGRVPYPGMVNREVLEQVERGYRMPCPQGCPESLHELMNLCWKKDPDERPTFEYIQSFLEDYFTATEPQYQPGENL
Fibroblast growth factor receptor 4 (Homo sapiens), sequence (P22455 22-802 limits assumed): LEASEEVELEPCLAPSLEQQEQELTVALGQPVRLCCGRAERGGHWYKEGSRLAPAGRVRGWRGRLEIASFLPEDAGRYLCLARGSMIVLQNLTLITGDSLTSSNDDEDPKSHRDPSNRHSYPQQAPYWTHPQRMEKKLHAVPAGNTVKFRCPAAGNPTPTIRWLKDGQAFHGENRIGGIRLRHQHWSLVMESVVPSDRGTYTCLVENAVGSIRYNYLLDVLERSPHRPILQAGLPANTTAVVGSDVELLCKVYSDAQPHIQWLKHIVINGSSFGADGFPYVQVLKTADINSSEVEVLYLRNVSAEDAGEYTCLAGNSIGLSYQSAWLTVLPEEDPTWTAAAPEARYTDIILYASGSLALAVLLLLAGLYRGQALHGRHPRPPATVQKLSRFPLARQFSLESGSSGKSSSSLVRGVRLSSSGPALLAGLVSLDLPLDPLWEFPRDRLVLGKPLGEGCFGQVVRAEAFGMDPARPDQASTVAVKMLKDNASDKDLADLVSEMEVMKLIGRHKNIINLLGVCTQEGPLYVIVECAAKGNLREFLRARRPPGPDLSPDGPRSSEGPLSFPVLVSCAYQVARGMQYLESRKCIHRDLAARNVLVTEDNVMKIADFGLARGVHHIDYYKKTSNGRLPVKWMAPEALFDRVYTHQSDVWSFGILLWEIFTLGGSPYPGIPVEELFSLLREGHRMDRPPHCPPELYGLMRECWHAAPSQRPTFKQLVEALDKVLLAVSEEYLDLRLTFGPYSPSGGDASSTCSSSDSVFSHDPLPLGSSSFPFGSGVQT
Tyrosine-protein kinase Fgr (Homo sapiens), sequence (P09769 2-529 limits assumed): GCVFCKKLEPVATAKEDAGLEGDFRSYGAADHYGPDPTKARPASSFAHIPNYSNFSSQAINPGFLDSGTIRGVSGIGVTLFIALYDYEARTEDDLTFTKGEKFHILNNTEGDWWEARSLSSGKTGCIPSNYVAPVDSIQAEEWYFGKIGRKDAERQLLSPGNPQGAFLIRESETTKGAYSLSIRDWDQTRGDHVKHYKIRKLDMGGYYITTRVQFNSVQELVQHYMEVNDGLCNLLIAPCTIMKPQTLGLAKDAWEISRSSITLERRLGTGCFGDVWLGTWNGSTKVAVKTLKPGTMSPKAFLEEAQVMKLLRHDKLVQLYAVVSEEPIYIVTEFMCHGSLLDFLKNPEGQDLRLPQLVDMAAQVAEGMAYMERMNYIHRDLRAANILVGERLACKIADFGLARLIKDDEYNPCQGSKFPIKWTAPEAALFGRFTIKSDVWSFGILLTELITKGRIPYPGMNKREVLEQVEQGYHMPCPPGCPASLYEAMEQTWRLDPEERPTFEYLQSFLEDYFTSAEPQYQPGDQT
Non-receptor tyrosine-protein kinase TYK2 (Homo sapiens), sequence (P29597 whole entry): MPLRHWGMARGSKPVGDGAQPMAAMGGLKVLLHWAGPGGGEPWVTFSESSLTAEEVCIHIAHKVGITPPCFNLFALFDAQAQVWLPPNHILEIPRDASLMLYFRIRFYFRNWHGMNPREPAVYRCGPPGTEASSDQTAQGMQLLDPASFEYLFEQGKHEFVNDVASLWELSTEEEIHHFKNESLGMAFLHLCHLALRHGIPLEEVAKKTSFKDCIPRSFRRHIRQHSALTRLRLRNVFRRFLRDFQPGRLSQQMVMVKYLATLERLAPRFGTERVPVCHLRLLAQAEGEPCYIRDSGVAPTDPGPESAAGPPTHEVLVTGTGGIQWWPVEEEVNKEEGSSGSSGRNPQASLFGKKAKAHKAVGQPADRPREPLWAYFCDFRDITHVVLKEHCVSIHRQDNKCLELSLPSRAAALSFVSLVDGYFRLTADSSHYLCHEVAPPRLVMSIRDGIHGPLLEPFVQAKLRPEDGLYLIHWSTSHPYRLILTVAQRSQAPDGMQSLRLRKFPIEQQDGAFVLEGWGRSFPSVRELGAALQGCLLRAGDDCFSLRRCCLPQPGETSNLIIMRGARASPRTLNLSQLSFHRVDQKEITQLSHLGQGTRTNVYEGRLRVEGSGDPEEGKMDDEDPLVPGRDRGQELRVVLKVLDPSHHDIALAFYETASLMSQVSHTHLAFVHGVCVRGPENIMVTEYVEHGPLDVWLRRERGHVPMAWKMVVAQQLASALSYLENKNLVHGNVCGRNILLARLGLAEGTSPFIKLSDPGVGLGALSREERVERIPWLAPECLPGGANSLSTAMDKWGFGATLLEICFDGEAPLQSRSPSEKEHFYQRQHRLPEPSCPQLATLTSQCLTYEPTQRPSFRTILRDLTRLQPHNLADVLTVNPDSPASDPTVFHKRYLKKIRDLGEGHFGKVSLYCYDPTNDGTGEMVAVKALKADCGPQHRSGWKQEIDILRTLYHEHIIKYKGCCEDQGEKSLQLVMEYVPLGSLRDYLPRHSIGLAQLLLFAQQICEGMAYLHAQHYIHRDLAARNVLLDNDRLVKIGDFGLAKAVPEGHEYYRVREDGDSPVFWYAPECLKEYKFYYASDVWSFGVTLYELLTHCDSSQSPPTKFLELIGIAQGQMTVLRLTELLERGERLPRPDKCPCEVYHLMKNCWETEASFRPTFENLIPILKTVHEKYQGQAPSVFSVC
Serine/threonine-protein kinase B-raf (Homo sapiens), P15056 [V600E], sequence (P15056 whole entry V600E): as the sequence (P15056 whole entry) above, with V600E counted along it

| Structure (SMILES) | inhibition [1] | inhibition [2] | inhibition [3] | inhibition [4] | inhibition [5] | inhibition [6] | inhibition [7] | inhibition [8] | inhibition [9] | inhibition [10] | inhibition [11] | inhibition [12] | inhibition [13] | inhibition [14] | inhibition [15] | inhibition [16] | inhibition [17] | inhibition [18] | inhibition [19] | inhibition [20] |
| --- | --- | --- | --- | --- | --- | --- | --- | --- | --- | --- | --- | --- | --- | --- | --- | --- | --- | --- | --- | --- |
| NS(=O)(=O)c1ccc(Nc2ncc(-c3ccccc3)o2)cc1 | 1.97% | 2.45% | 10.1% | 4.95% | 13.1% | 35.3% | 78.8% | 8.41% | 2.33% | 3.59% | 4.49% | 3.4% | 7.73% | 2.88% | 2.94% | 5.82% | 8.2% | 6.65% | 6.08% | -0.15% |
| CCN(CC)S(=O)(=O)c1ccc(OC)c(Nc2ncc(-c3ccccc3)o2)c1 | 3.57% | 10.4% | 38.8% | 7.45% | 30.6% | 10.2% | 53.4% | 17.9% | 0.12% | 8.1% | 45.8% | 24.2% | 58.6% | 2.08% | -0.02% | 0.42% | 0.29% | -0.35% | 0.01% | 0.35% |
| COc1cc(N2CCN(C(C)C)CC2)ccc1Nc1nc(Nc2ccc(F)cc2C(N)=O)c2cc[nH]c2n1 | 7.42% | 0.9% | 5.03% | -0.84% | 0.61% | 2.47% | 8.56% | 2.42% | -2.61% | 0.64% | 2.95% | 0.75% | 7.33% | 6.3% | 23.5% | 2.3% | 16.1% | 1.62% | 13.7% | 0.33% |
| CCn1c(-c2nonc2N)nc2cnc(Oc3cccc(NC(=O)c4ccc(N(C)C)cc4)c3)cc21 | -0.05% | 0.55% | – | 2.13% | 4.41% | 0.6% | 1.09% | -1.65% | -0.04% | 0.1% | 0.87% | 0.93% | 2.45% | 1.81% | 2.72% | 1.95% | 5.71% | 2.62% | 6.32% | 0.85% |
| COc1ccc(-c2nn3ncccc3c2-c2ccnc(Nc3ccc4c(c3)OCCO4)n2)cc1 | 1.91% | 47.9% | 79.8% | 4.09% | 26.8% | -1.66% | -0.57% | -7.3% | -1.85% | -0.58% | 9.92% | 79.3% | 95.8% | – | -0.83% | 2.67% | 5.07% | 1.25% | 4.88% | -0.5% |
| Cc1cccc2c1NC(=O)/C2=N\Nc1ccc(S(N)(=O)=O)cc1 | 1.63% | 0.52% | 4.37% | -0.48% | -0.65% | 2.88% | 8.43% | 3.4% | -0.5% | 3.05% | 1.39% | 0.81% | -0.24% | 2.59% | 2.59% | 3.47% | 4.79% | 2.89% | 3.31% | -3.52% |
| CCn1cc(-c2ccnc3[nH]ccc23)c(-c2cccc(NC(=O)Nc3ccc(OCc4ccccc4)cc3)c2)n1 | 3.27% | 7.42% | 34.1% | -3.05% | 2.9% | -1.9% | -2.19% | -9.12% | 0.52% | 0.03% | 1.53% | 1.1% | 24.8% | -0.61% | 2.51% | – | – | – | – | 4.65% |
